Rows were chosen to be rich in hits. Some 1.2% of all compounds tested hit in one or more screens of this group.
S1P2 blocker = antagonists of human S1P2 receptor; O95136; AID 736; cell-based S1P2 antagonist assay, inhibition at 5 uM; inhibition, % at 5 µM; hit rate 0.21% among 97,000; in the data active means inhibition above about 45%;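 further: CRE beta-lactamase reporter cells expressing human S1P2 stimulated with S1P; 0% = agonist at EC80 alone and 100% = agonist plus reference antagonist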
S1P2 agonist = S1P2 (human) receptor agonism. O95136. S1P2-expressing cell line, agonist reporter read-out. activation, % at 4.5 µM. hit rate 0.46% among 97,000; in the data active means activation above about 16%;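 further: 0% = vehicle low control and 100% = maximal reference agonist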
GALR2 antag = antagonists of human galanin receptor 2 (GALR2); O43603; GALR2-expressing cells, antagonist mode; inhibition, % at 4 µM; hit rate 0.39% among 140,000; AID 828;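 further: cells stimulated with galanin 1-16 at roughly its EC80; 0% = agonist challenge control and 100% = basal control without agonist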
Target sequence (O43603 whole entry, looked up): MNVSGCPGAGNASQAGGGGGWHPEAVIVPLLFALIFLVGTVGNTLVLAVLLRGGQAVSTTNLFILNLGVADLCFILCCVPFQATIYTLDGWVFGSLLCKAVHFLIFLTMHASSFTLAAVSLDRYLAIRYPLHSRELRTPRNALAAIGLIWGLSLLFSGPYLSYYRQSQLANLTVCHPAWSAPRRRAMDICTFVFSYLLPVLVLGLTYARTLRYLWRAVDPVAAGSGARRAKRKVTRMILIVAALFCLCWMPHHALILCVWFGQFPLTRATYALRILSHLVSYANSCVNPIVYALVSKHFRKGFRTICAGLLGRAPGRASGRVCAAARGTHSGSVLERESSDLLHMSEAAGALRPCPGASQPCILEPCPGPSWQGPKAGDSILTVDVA
GALR2 ag = activates the human galanin receptor 2; O43603; GALR2-expressing cells, agonist activation read-out; activation, % (no concentration beside the values); hit rate 0.48% among 140,000; in the data active means activation above about 5%, passing the limit was not always enough;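 further: 0% = vehicle buffer wells and 100% = reference agonist at full effect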
GALR2 blk conf = confirmation of human galanin receptor 2 (GALR2) antagonists | inhibition, % at 4 µM | hit rate 60% among 480 | GALR2-expressing cells, antagonist mode, inhibition | shares compounds with GALR2 antag;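 further: cells stimulated with galanin at about its EC80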
BLA inhib ctr = counter-screen for GALR2 antagonists: beta-lactamase reporter inhibitors; shares compounds with GALR2 antag; CHO NFAT-BLA reporter, beta-lactamase FRET, thapsigargin-stimulated; inhibition, % at 4.2 µM; hit rate 36% among 480; AID 867;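 active means inhibition above the mean inhibition across tested compounds plus 3 SD, cut at about 27% in these data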;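 further: 0% = 500 nM thapsigargin stimulated wells and 100% = unstimulated BSA only wells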
Numbers without * were called inactive; · = no result shown. Unless noted, no stated cut-off is given here; in the data, active means inhibition above about 27%; inactive means the rest.

SMILES	S1P2 blocker	S1P2 agonist	GALR2 antag	GALR2 ag	GALR2 blk conf	BLA inhib ctr
Cc1ccc(N2CN(Cc3ccco3)CNC2=S)c(C)c1	·	·	7	0	·	·
N#C/C(=C\c1cccs1)c1nc2ccccc2[nH]1	·	·	32*	-1	30*	8
CN(C)CCNS(=O)(=O)c1ccc(N2CCN(c3ccc(F)cc3)CC2)c([N+](=O)[O-])c1	·	·	-5	0	·	·
Nc1c(C(=O)Nc2ccccc2F)sc2nc(-c3ccco3)ccc12	34	-8	31*	-1	27	22
COc1cccc(CN2C(=O)Nc3ccccc3C(=O)N2C(C)(C)C)c1	-6	3	-5	0	·	·
Cc1c(C(=O)NN)nc2ccccn12	·	·	-8	0	·	·
Cc1cc(C)n2nc(Cc3ccccc3)nc2n1	-11	2	-10	-1	·	·
c1ccc2[nH]c(SCCN3CCOCC3)nc2c1	·	·	2	-1	·	·
COc1ccc(C(=O)/C=C/c2ccccc2C(F)(F)F)cc1	0	-6	1	-1	·	·
NC(=O)c1sc2nc(-c3ccco3)ccc2c1N	14	-5	-21	0	·	·
C[N+]1=C(/C=C/Nc2ccccc2Cl)C(C)(C)c2ccccc21	·	·	4	0	·	·
CCCCCCCCNc1ncnc2ccccc12	78*	-3	39*	-1	54*	18
COc1ccc(C(=O)c2sc(NC(C)C)nc2N)cc1OC	8	-2	2	-3	·	·
COc1ccc(OC)c(N(CC(=O)Nc2cccnc2)S(=O)(=O)c2ccccc2)c1	17	-3	-5	-1	·	·
Cn1nc(C(C)(C)C)cc1C(=O)NCc1ccc(N2CCCC2=O)cc1	·	·	45*	-2	39*	9
CCC(NC(=O)Nc1nnc(C(F)(F)F)s1)(C(F)(F)F)C(F)(F)F	75*	-5	59*	4	39*	16
C#CC(=O)N(c1ccc(OC)c(OC)c1)C(C(=O)NC1CCCC1)c1cccs1 (stereo unspecified)	35	-12	41*	-2	54*	51*
Oc1ccccc1/C=N/n1cnn(Cc2ccccc2Cl)c1=S	·	·	7	-1	·	·
O=C1c2cccc3c([N+](=O)[O-])ccc(c23)C(=O)N1c1nccs1	51*	-10	50*	2	55*	35*
CCn1c2ccccc2c2cc(NC(=O)c3cc(OC)c(OC)c(OC)c3)ccc21	-13	5	29*	1	43*	67*
c1cnc2c(c1)ccc1cccnc12	·	·	36*	-2	48*	-2
O=C1c2cccc3c(N4CCCCC4)ccc(c23)C(=O)N1c1ccccn1	39	-8	13	-1	·	·
CCCC(c1nnnn1Cc1ccco1)N1CCN(C2CCCC2)CC1 (stereo unspecified)	·	·	69*	-2	7	27*
Cn1c(-c2ccc(C=O)s2)nc2c3ccccc3c3ccccc3c21	-22	-1	3	3	·	·
Cc1ccccc1CS(=O)(=O)c1nnc([C@H](Cc2ccccc2)NC(=O)OC(C)(C)C)o1	24	-5	28*	3	33*	56*
SMILES	S1P2 blocker	S1P2 agonist	GALR2 antag	GALR2 ag	GALR2 blk conf	BLA inhib ctr
O=C(NNC(=O)c1ccccc1Br)c1ccc(SCC2CCCO2)c([N+](=O)[O-])c1 (stereo unspecified)	10	-3	15	-5	·	·
CCOC(=O)C(=Cc1cc(=O)c(OC)co1)C(=O)OCC	·	·	41*	-2	67*	58*
O=C(COC(=O)Cc1ccsc1)NCC1CCCCC1	-3	-5	17	-3	·	·
COCCn1c(=NC(=O)c2nc3ccccc3s2)sc2cc(S(C)(=O)=O)ccc21	·	·	-1	0	·	·
Cc1nnc(SCC(=O)Nc2cccc(S(=O)(=O)N(C)c3ccccc3)c2)s1	·	·	32*	0	35*	9
Cc1cc(/C=N/n2cnnc2)c(C)n1-c1ccc(OCc2ccc(Cl)cc2)cc1	77*	-7	45*	1	40*	19
Cc1c(C(=O)Nc2ccncc2)sc2nc(-c3ccccc3)cn12	·	·	28*	0	17	8
CCCNC(=O)c1ccc2c(c1)ncn2-c1ccccc1OC	·	·	28*	-1	14	5
COc1ccc(C(O)P(=O)(OCC(C)C)OCC(C)C)c(OC)c1 (stereo unspecified)	·	·	-17	0	·	·
Cc1nn(C)c(C)c1N1C(=O)c2cccc3c(Br)ccc(c23)C1=O	45	-7	29*	1	30*	18
